Data as given in PubChem BioAssay (EPA / NIEHS).
Calls of active or inactive are those of the source. The calls were made as follows: active = hit-call score of the fitted dose curve at least 0.9, where 1 is the maximum; inactive = score below 0.9.

Experiment: ATG_NRF2_ARE_CIS: Attagene CIS-FACTORIAL HepG2 Assay for human Nuclear Factor Erythroid 2 Related Factor 2 (NFR2) response to Antioxidant Response Elements (ARE) (AID 2282992)
Conditions: HepG2 Attagene ARE/NRF2 reporter, transcription factor activity; actives raise or lower the signal
Description: ATG_CIS is a cell-based, multiplexed-readout assay that uses HepG2, a human liver cell line, with measurements taken at 24 hours after chemical dosing in a 24-well plate.ATG_NRF2_ARE_CIS is one of 52 assay component(s) measured or calculated from the ATG_CIS assay. It is designed to make measurements of mRNA induction, a form of inducible reporter, as detected with fluorescence intensity signals by Reverse transcription polymerase chain reaction (RT-PCR) and Capillary electrophoresis technology.Data from the assay component ATG_NRF2_ARE_CIS was analyzed into 1 assay endpoint. This assay endpoint, ATG_NRF2_ARE_CIS, was analyzed with bidirectional fitting relative to DMSO as the negative control and baseline of activity. Using a type of inducible reporter, measures of mRNA for gain or loss-of-signal activity can be used to understand the reporter gene at the transcription factor-level as they relate to the gene NFE2L2. Furthermore, this assay endpoint can be referred to as a primary readout, because this assay has produced multiple assay endpoints where this one serves a reporter gene function. To generalize the intended target to other relatable targets, this assay endpoint is annotated to the dna binding intended target family, where the subfamily is basic leucine zipper.
Human liver HepG2 cells are transiently transfected with multiple reporter transcription units (MRTUs) in 6-well plates using FuGene 6 reagent (Roche; 3 ml FuGene/1 mg DNA). The MRTU constructs are regulated by a cis-regulating element (promoter). […] A major difference between the CIS and TRANS system is that in CIS activities of endogenous TFs are measured, whereas the TRANS assay evaluates changes in activities of exogenous, chimeric NR-Gal4 proteins. […] At the end of 24 hour incubation, total RNA was isolated using TriZol reagent (Invitrogen). The isolated RNA is then reverse-transcribed using oligo(dT) primer and Mo-MLV reverse transcriptase (Invitrogen) with DNAse I (Ambion) treatment for 30 min. The one-tenth of the produced cDNA was amplified by PCR using Taq DNA polymerase (Invitrogen) and two reporter sequence-specific primers. The PCR products were fluorescently labeled by primer extension with 6-arboxyfluorescein (6-FAM) 5'-labeled reporter sequence-specific primer (2 min at 95 C, 20 s at 68 C and 10 min at 72 C) and these products were digested with 5U of HpaI (New England Biolabs) for 2h at 37 C. The fragments were purified using Qiaquick PCR columns (Qiagen), analyzed on an ABI 3130xL genetic analyzer (Applied Biosystems) with peak positions identified by using a set of X-rhodamine (ROX)-labeled MapMarker1000 molecular weight standards (BioVentures). The raw capillary electrophoresis data was processed using Attagraph software (Attagene).

outcome, inactive:
Cc1ccccc1S(N)(=O)=O
CC=CC(=O)O
CC(C)CC(=O)O
O=C(Oc1ccccc1)c1ccccc1
CC(C)=CCOC(=O)c1ccccc1
CN(C)CCC(c1ccc(Cl)cc1)c1ccccn1 (stereo not given)
NCc1ccccc1
O=C(O)c1cc(Cl)cc(Cl)c1O
C=C(C)C(=O)OCCCCCC
NC(=O)c1ccc(N)cc1
Cc1cc2nc3c(=O)[nH]c(=O)nc-3n(C[C@H](O)[C@H](O)[C@H](O)CO)c2cc1C
N#CCN(CC#N)CCN(CC#N)CC#N
CCOC(=O)CC(=O)OCC
CNC[C@H](O)[C@@H](O)[C@H](O)[C@H](O)CO
CC(=O)OC(C)(C)Cc1ccccc1
COc1cccc(OC)c1C(=O)O
CC1(C)S[C@@H]2[C@H](NC(=O)[C@H](N)c3ccccc3)C(=O)N2[C@H]1C(=O)O
Cc1cccnc1
CCCCNC(N)=O
CC[N+](CC)(CC(=O)Nc1c(C)cccc1C)Cc1ccccc1 (tested in a mixture with another compound)
[O-][n+]1ccc(Cl)cc1
CCC(C)(CCC(C)C)C(=O)O (stereo not given)
Clc1ccccn1
O=C(C1CCCCC1)N1CC(=O)N2CCc3ccccc3C2C1 (stereo not given)
CC(C)(C)NC(=O)[C@@H]1CN(Cc2cccnc2)CCN1C[C@@H](O)C[C@@H](Cc1ccccc1)C(=O)N[C@H]1c2ccccc2C[C@H]1O
C=CN1CCCCCC1=O
O=C(CC(C(=O)OC1CCCCC1)S(=O)(=O)O)OC1CCCCC1 (stereo not given)
CCCCCCC1CCC(=O)O1 (stereo not given)
O=C1NC(=O)C2CC=CCC12 (stereo not given)

AC50, active:
c1cc[c]([Bi]([c]2ccccc2)[c]2ccccc2)cc1 48.9 µM
CC1=CCCC(C)(C)C12CCC(C)O2 (stereo not given) 17.5 µM
COC(=O)/C=C\C(=O)OC 10.5 µM
CC/C=C\CC1=C(C)CCC1=O 35.9 µM
Cc1cc(O)cc(C)c1Cl 22.5 µM
CCCCCC[C@@H](O)C/C=C\CCCCCCCC(=O)O 100 µM
CN(C)N=Nc1ccccc1 177 µM
CC(C)CC(=O)CC(C)CC(C)C (stereo not given) 116 µM
CCCCCCCCCC/C=C/C1CC(=O)OC1=O (stereo not given) 79.8 µM
C=CC(C)(CCC=C(C)C)OC(=O)c1ccccc1 (stereo not given) 98 µM
CCCCCCC1CCCC(=O)O1 (stereo not given) 139 µM
